Results filed as inconclusive are left out. Calls of active or inactive are those of the source. Calls come from the whole dose curve; as a rule, active = well fitted cell-killing curve with a large enough effect in the repeat runs; inconclusive = weak or mixed curves, or effect the other way; inactive = flat fitted curve, though single readings scatter.
% is set by controls: 0 for no effect and ±100 for the full control effect.

This experiment can be described thus: qHTS assay to identify small molecule antagonists of the estrogen receptor alpha (ER-alpha) signaling pathway using the BG1 cell line in the presence of 0.1 nM 17-beta-estradiol - cell viability counter screen (AID 1259241). Note: nearly all actives have a fitted effect of over 40% in size. To be noted: VM7Luc4E2 (BG1) viability, CellTiter-Fluor protease, 22 h, 0.1 nM estradiol agonist added; series mostly up to 92.4 µM; activity change, negative = cytotoxicity: at the top concentration. The text has this: National Center for Advancing Translational Sciences [NCATS]
NIH Chemical Genomics Center [NCGC]
U.S. Environmental Protection Agency [EPA]
National Institutes of Environmental Health Sciences [NIEHS]
National Toxicology Program [NTP]
U.S. Food and Drug Administration [FDA]
Estrogen receptor (ER), a member of the nuclear hormone receptor plays an important role in development, metabolic homeostasis and reproduction. Two subtypes of ER, ER-alpha and ER-beta, have similar expression patterns with some uniqueness in both types. Endocrine disrupting chemicals (EDCs) and their interactions with steroid hormone receptors like ER causes disruption of normal endocrine function. Therefore, it is important to understand the effect of environmental chemicals in ER signaling pathway. For identifying ER antagonists, VM7Luc4E2 cell line was used to screen against Tox21 compound libraries.
VM7Luc4E2 cell line (provided by Denison MS, University of California) endogenously express full-length ER-alpha and is stably transfected with a plasmid containing four estrogen responsive elements (ERE) upstream of a luciferase reporter gene. The current screening for identification of ER-alpha inhibitors against Tox21 compound libraries used lower concentration (0.1 nM) of 17beta-Estradiol as a stimulator. The cytotoxicity of the Tox21 compound libraries against VM7Luc4E2 cell line was tested by measuring live-cell protease activity using CellTiter-Fluor assay in the same wells.
Tox21 Assay Protocol Summary:
VM7Luc4E2 cells were cultured in phenol red free assay medium containing 10% charcoal stripped FBS for 5 days prior to the assay. The cells were dispensed at 4,000 cells/well in 4 uL of assay medium into white wall/solid-bottom 1536-well plates (Corning Life Sciences, Corning, NY) using a Multidrop Combi (ThermoFisher Scientific, Waltham, MA) dispenser. After the assay plates were incubated at 37C and 5% CO2 for 24 hr, 23 nL of compounds dissolved in DMSO, positive controls or DMSO only was transferred to the assay plates by a Pintool station (Kalypsys, San Diego, CA). The transfer of compounds was followed by the addition of 1 uL of 0.1 nM (final concentration) agonist (17beta-Estradiol)/assay medium using a Flying Reagent Dispenser (FRD, Aurora Discovery, San Diego, CA). The plates were incubated at 37C and 5% CO2 for 22 hr. For cytotoxicity assay, 1 uL of CellTiter-Fluor reagent (Promega Corporation, Madison, WI) was added to each well using the FRD and after 30 min incubation at 37C and 5% CO2, The fluorescence intensity was measured using ViewLux plate reader (PerkinElmer, Shelton, CT).
(In general: qHTS replaces the single test concentration by a dilution series.)
For the compound `O=C(c1ccccc1O)c1ccccc1O`, the “activity change, negative = cytotoxicity” value is 7.09% (inactive). Then `CCOC(=O)COc1cc(-n2ncc(C(F)(F)F)c(C)c2=O)c(F)cc1Cl`, with -1.32% (inactive). Consider `CC(C)(N)C#N`, for which the “activity change, negative = cytotoxicity” value was 1.33% (inactive).

With `C=C(C)C(=O)OCC(O)CO` (stereo not given), the “activity change, negative = cytotoxicity” value was 2.1% [at 42.5 µM] (inactive). The same measure for `O=S(=O)(O)c1cccc2ccccc12`: 3.51% (inactive). For `O=Cc1cccc(Br)c1`, the “activity change, negative = cytotoxicity” value is -24.6% (inactive). On to `NC(=O)Cc1cccc2ccccc12`, for which the “activity change, negative = cytotoxicity” value was 0% (inactive). Then `OCCCCCO`, with 9.13% (inactive); and `CCCCCCCCCCCCCCC(=O)O`, with 8.39% (inactive); and `CCCCN(CCC(=O)OCC)C(C)=O`, with -0.733% (inactive). Then `Cc1ccc(-c2ccccc2C#N)cc1`, with 0.21% [at 42.5 µM] (inactive); and `CNC(=O)Nc1ccc(Cl)c(Cl)c1`, with -1.88% (inactive); and `CCN[C@H]1C[C@H](C)S(=O)(=O)c2sc(S(N)(=O)=O)cc21`, with 6.98% [at 42.5 µM] (inactive). The same measure for `CCCC[N+](C)(CCCC)CCCC`: 10.1% (inactive); for `CC(C(=O)O)c1cccc(Oc2ccccc2)c1` (stereo not given): 0.0376% [at 42.5 µM] (inactive). `Nc1ccn([C@@H]2O[C@H](CO)[C@@H](O)C2O)c(=O)n1` (stereo not given in full): the “activity change, negative = cytotoxicity” value is 4.22% (inactive). Then `CC(C)COC(=O)c1ccc(N)cc1`, with 1.43% [at 42.5 µM] (inactive); and `CCCCN1C=CN(C)C1`, with 0.391% [at 19 µM] (inactive). Then `CCN[C@@H]1C[C@H](N)[C@@H](OC2OC(CN)=CCC2N)[C@H](O)[C@H]1O[C@H]1OC[C@](C)(O)[C@H](NC)[C@H]1O` (stereo not given in full), with 0.862% [at 0.349 µM] (inactive); and `O=C(O)CNC(=O)c1ccccc1`, with 6.96% [at 42.5 µM] (inactive). Then `c1ccc2sc(SN3CCOCC3)nc2c1`, with -0.0563% [at 42.5 µM] (inactive). As to `CCCCc1ccc2c(n1)[C@@H](c1ccc(OC)cc1C[C@H](C)C(=O)O)[C@H](C(=O)O)[C@H]2c1ccc2c(c1)OCO2`, the “activity change, negative = cytotoxicity” value is -14.8% (inactive). Take `C=COCC1CCC(COC=C)CC1` (stereo not given): the “activity change, negative = cytotoxicity” value was -5.63% (inactive).

As for `COc1cc2c(cc1OC)-c1cc3ccc(OC)c(OC)c3c[n+]1CC2`, the “activity change, negative = cytotoxicity” value is -18.8% (inactive). Then `[O-][n+]1cccc(CO)c1`, with 7.15% [at 42.5 µM] (inactive). The same measure for `CC1=NS(=O)(=O)c2cc(Cl)ccc2N1`: -1.67% [at 42.5 µM] (inactive); for `NC(CCC(=O)O)C(=O)O` (stereo not given): 2.6% (inactive).

Consider `Cc1ccccc1N=C(N)N=C(N)N`, for which the “activity change, negative = cytotoxicity” value is 0.338% (inactive). For the compound `CC[N+](C)(CC)CCOC(=O)C1c2ccccc2Oc2ccccc21`, the “activity change, negative = cytotoxicity” value is 0.909% [at 42.5 µM] (inactive). Then `C[C@H]1[C@H](NC(=O)/C(=N/OC(C)(C)C(=O)O)c2csc(N)n2)C(=O)N1S(=O)(=O)O` (stereo in doubt), with 5.61% [at 42.5 µM] (inactive); and `CC(C)C1CCC(O)CC1` (stereo not given), with 1.15% (inactive); and `CC(=O)Oc1cccc(C)c1`, with 10.6% [at 42.5 µM] (inactive). The same measure for `Nc1ccccn1`: -8.06% (inactive); for `O=C(O)CNC(=O)c1ccc(CO)o1`: -2.1% (inactive).

Turning to `CC1=CC(=O)[C@H]2C[C@@H]1C2(C)C`, the “activity change, negative = cytotoxicity” value is 0.628% (inactive). On to `NC(=O)N[C@@H](CCC(=O)O)C(=O)O`, for which the “activity change, negative = cytotoxicity” value was -2.19% [at 42.5 µM] (inactive). Turning to `C[N+](C)(C)CCCCCCCCCC[N+](C)(C)C`, the “activity change, negative = cytotoxicity” value was 4.07% [at 42.5 µM] (inactive). Regarding `O=[N+]([O-])c1cncn1CCN1CCOCC1`, the “activity change, negative = cytotoxicity” value was 2.9% [at 42.5 µM] (inactive). The same measure for `Nc1ccn([C@@H]2O[C@H](CO)[C@@H](O)C2(F)F)c(=O)n1`: 2.47% [at 42.5 µM] (inactive). The same measure for `CC(C)(CCC(=O)O)C(=O)O`: 3.63% (inactive).

For the origin of these results see PubChem BioAssay (Tox21).
